In PubChem BioAssay (NCI):
This is part of a sample that, as a whole, favours compounds with a hit. Of some 83,000 tested, about 20% had one in any assay.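 48-hour exposure, single concentration, 96-well plates; percent growth endpoint where 0 means no net growth. Active: below 10.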 A number with no mark means an inactive call. The source made the active and inactive calls.

Tests used:
Experiment in all cases: NCI-60 one-dose screen, 48 h (100 = growth as untreated, 0 = no growth, -100 = all killed)
SK-MEL-2 melanoma = settings: 10 µM unless noted
EKVX NSCLC = settings: 10 µM unless noted
SN12C renal = settings: 10 µM unless noted
UO-31 renal = settings: 10 µM unless noted
TK-10 renal = settings: 10 µM unless noted
ACHN renal = settings: 10 µM unless noted
A498 renal = settings: 10 µM
HL-60(TB) leukemia = settings: 10 µM unless noted
CCRF-CEM leukemia = settings: 10 µM unless noted
CAKI-1 renal = settings: 10 µM unless noted

| SMILES | growth (SK-MEL-2 melanoma) | growth (EKVX NSCLC) | growth (SN12C renal) | growth (UO-31 renal) | growth (TK-10 renal) | growth (ACHN renal) [%] | growth (A498 renal) | growth (HL-60(TB) leukemia) | growth (CCRF-CEM leukemia) | growth (CAKI-1 renal) [%] |
| --- | --- | --- | --- | --- | --- | --- | --- | --- | --- | --- |
| CC[C@]12C=CCN3CC[C@@]4(c5ccc(OC)cc5N(C)[C@H]4[C@@](O)(C(=O)OC)[C@@H]1OC(=O)CCCC[P+](c1ccccc1)(c1ccccc1)c1ccccc1)[C@@H]32 | -41.6% (active) | 56.1% | 4.56% (active) | 81.9% | 48.6% | 93.1 | 52.2% | -63.5% (active) | 15.6% | – |
| O=NN1CCCc2cccc(O)c21 | 56.1% | 69.4% | 21.7% | 20.9% | 95.9% | – | 86.8% | – | 30.2% | – |
| CC[C@H](C)[C@H](NC(=O)NC(C)(C)C)C(=O)N(C)[C@H](C[C@@H](OC(C)=O)c1nc(C(=O)N[C@@H](Cc2ccccc2)C[C@H](C)C(=O)OC)cs1)C(C)C | 47.3% | 29.4% | 12.1% | 45.4% | 49.5% | – | -10% (active) | -14.6% (active) | 10.7% | 22.2 |
| Nc1ccc2c(c1)Cc1cc(Br)ccc1-2 | 112% | 64.2% | 85.3% | 49% | – | 106 | 76.4% | 47.8% | 50% | 98.1 |
| COc1cc2c(c(OC)c1OC)-c1ccc([O-])c(=O)cc1[C@@H](NC(C)=O)CC2.COc1cc2c(c(OC)c1OC)-c1ccc([O-])c(=O)cc1[C@@H](NC(C)=O)CC2.[Cu+2] | -4.65% (active) | 62% | 43.5% | 22.2% | 71.7% | – | 14.9% | -44.9% (active) | 9.3% (active) | – |
| CCCCCCCCC(CO)NCCc1ccccc1 (centres undefined) | 96.3% | 119% | 99.4% | 88.1% | 98.8% | – | 95.2% | 70.1% | 62% | – |
| O=[N+]([O-])c1cnc[nH]1 | 102% | 109% | 103% | 94.8% | 111% | – | – | 134% | 103% | 99 |
| CCCCOc1ccc(C(N)Cc2ccccc2)cc1 (centres undefined) | 107% | 91.8% | 95.4% | 74.6% | 98% | – | 65% | 84.7% | 98.5% | 84.1 |
| ClC1=C(Cl)C(Cl)(C2(Cl)C(Cl)=C(Cl)C(Cl)=C2Cl)C(Cl)=C1Cl | 16.9% | 5.58% (active) | -25.2% (active) | -89.6% (active) | -91.3% (active) | – | 67% | -36.3% (active) | -57.6% (active) | – |
| O=C1NC(=O)C(=Cc2cn(C(=O)c3ccccc3)c3ccccc23)C(=O)N1 | 96.5% | 97.5% | 91.9% | 64.2% | – | 93.5 | 115% | 108% | 104% | 92.8 |
| CC(=O)Nc1ccc(NC(=O)c2ccc([As](O)O)cc2)cc1 | 96% | 110% | 93.9% | 69.4% | – | 105 | 133% | 44.5% | 47.7% | 107 |
| Clc1ccc(CSC(Cn2ccnc2)c2ccc(Cl)cc2Cl)cc1 (centres undefined) | 34.1% | 31.7% | 38.5% | 4.12% (active) | 32.3% | – | 49.2% | -11.6% (active) | 20% | 20.8 |
| Clc1ccc(COC(Cn2ccnc2)c2ccc(Cl)cc2Cl)cc1 (centres undefined) | 68.9% | 30.7% | 68.4% | 20.7% | 62% | – | 43.4% | -40.2% (active) | 30.6% | – |
| CC1=C(CN)C2=C(C)C3(CC3)[C@@](C)(O)C(=O)C2=C1 | 98.5% | 102% | 90.2% | 90.3% | – | 97.3 | 68.6% | 88.2% | 110% | 94.7 |
